According to ChEMBL document CHEMBL4888484, “Replenishing the malaria drug discovery pipeline: Screening and hit evaluation of the MMV Hit Generation Library 1 (HGL1) against asexual blood stage Plasmodium falciparum ,using a nano luciferase reporter read-out” (2022):
Where “and” joins values, the source holds several entries; their conditions need not be identical. Equal entries are not always repeated. In all, about 4,800 compounds went through this assay and about 420 (8.8%) showed an effect of 50% or more. The entries come from a sample that favours strong results as a whole.

System: Plasmodium falciparum
Test: Confirmatory screen in NF54 nanoGlo assay, in single point, at 2uM, 72h
Format: functional, Erythrocyte
Conditions: timepoint 72 hour

SMILES | % Inhibition | % Inhibition (2 µM)
CCOC(=O)C1CCC(CN(Cc2ccc(OC)cc2)S(=O)(=O)c2cc(C(=O)Nc3ccc(OCC)cc3)ccc2F)CC1 (stereo unspecified) | 50% | 
Brc1cccc(-c2ccc(-c3cc(-c4ccccc4)nnc3-c3ccccc3)o2)c1 | 31% | 
Cc1ccccc1NC(=O)N1CCN(C(=O)c2nonc2N)CC1 | -7% | 
CN(CC(=O)Nc1ncccn1)S(=O)(=O)c1ccc2c(c1)OCCCO2 | -7% | 
Cc1nn(C)c2c(N3CCc4ccccc4C3)nc(C3CC3)nc12 | -7% | 
Cc1cc(C)n2cc(COC(=O)Cn3c(C)cc4ccccc43)nc2n1 | -2% | 
O=C(C[C@@H]1C(=O)Nc2nc(N3CCOCC3)[nH]c(=O)c21)Nc1ccc(Cl)cc1 | 9% | 
Cc1ccc(-c2cc(O)cc(CC[C@H]3CCCCN3)c2)c(C)n1 | 53% | 
CNC(=O)CCS(=O)(=O)CCCC(=O)Nc1c(C)cc(C)cc1C | -14% | 
CC(C)CC(=O)Nc1ccc2c(c1)C(N1CCC(C)CC1)=Nc1ccccc1O2 | 0% | 
Cc1cccc(C(=O)Nc2c(C#N)c(-c3ccccc3)c(-c3ccccc3)n2Cc2ccccc2)c1 | 3% | 
N#Cc1cc(S(=O)(=O)NCCN(C2CC2)S(=O)(=O)c2ccc(Cl)c(C#N)c2)ccc1Cl | 75% | 
O=C(NC(N1CCCC1=O)(C(F)(F)F)C(F)(F)F)c1ccco1 | -1% | 
CC(C)Cc1cc(C(=O)N2CCc3c(C#N)cccc32)cc(O)n1 | -8% | 
O=C(Nc1cccc2ccccc12)c1nn[nH]c1NS(=O)(=O)c1ccccc1 | -9% | 
CNC(=NCCCOc1cccc(OC)c1)NC | -6% | 
Cc1cccc(NC(=O)c2cc(C)nc3c2c(C)nn3-c2ccc(F)cc2)c1 | -2% | 
CN(C)Cc1ccc(NC(=O)c2cc(F)cc3c(=O)c4cc(F)ccc4[nH]c23)cc1 | 79% | 
COCCOc1ccc2c(n1)CCN(C(=O)c1ccc(OC)c(OC)c1)C2 | -12% | 
COC1(C)CC(NC(=O)C(C(C)C)N2CCCS2(=O)=O)C1(C)C (stereo unspecified) | -9% | 
O=C(Nc1cccc2cccnc12)c1cncc(Br)c1 | -12% | 
COc1ccc(NC(=O)CN2N=C(C(=O)Nc3ccccc3)CCC2=O)cc1 | -15% | 
CCc1ccc(CS(=O)(=O)NC(=O)c2cn3ccnc3s2)cc1 | 6% | 
CCn1cc(Cl)c(C(=O)N2N=C3/C(=C/c4ccc(C)cc4)CCCC3C2c2ccc(C)cc2)n1 (stereo unspecified) | 7% | 
CN(C(=O)Cn1cnc2nc(N3CCC(C(=O)NC4CC4)CC3)sc2c1=O)c1ccccc1 | -14% | 
Cc1ccc2nc(-c3cccc(NC(=O)c4ccc5c(c4)OCO5)c3)oc2c1 | -12% | 

SMILES | % Inhibition | % Inhibition (2 µM)
COc1cc(CNCCN2CCOCC2)ccc1OCc1cccc(C)c1 | -2% | 
CC(C)[C@@H]1CCc2ccccc2N1Cc1nc(N)nc(N(C)C)n1 | -4% | 
Cc1ccc(CN2CCN(C[C@@H](O)Cn3c4ccccc4n4c(=O)cc(C)c(C#N)c34)CC2)c(C)c1 | 89% | 
O=C(Nc1ccccc1)N1CCC[C@H]1c1ccncc1 | -12% | 
CN(Cc1ccccc1)c1nc2ncn(CC(=O)NC3CCCCC3)c(=O)c2s1 | -17% | 
COc1nc(N2[C@@H]3CC[C@H]2C[C@@H](OC)C3)ncc1F | 62% | 
Cc1nn(-c2ccccn2)c(O)c1C(c1ccccc1)c1c(C)nn(-c2ccccn2)c1O | 90% | 
Fc1cccc(Br)c1C1CC(c2cccnc2)Nc2ncnn21 (stereo unspecified) | -9% | 
CC(C)(C)OC(=O)N1CCc2ncn(Cc3ccc(F)cc3)c(=O)c2C1 | -7% | 
Oc1nc(N2CCOC3(CCCC3)C2)ncc1F | 51% | 
Oc1ccc(C2=C(c3ccccc3)N=NCN2O)c(O)c1 | -14% | 
Cc1nn(C)c(NC(=O)Nc2cccc(Cl)c2)c1C1=CCCCC1 | -5% | 
Oc1cc(OCc2ccccc2F)ccc1-c1[nH]ncc1-c1ccccc1 | 75% | 
Cc1cccc(Cc2c(C)nn(-c3nc(C)cc(C)n3)c2O)c1 | -18% | 
CC(C)(C)[C@H]1CCc2c(sc(NC(=O)C3(F)C(F)(F)C(F)(F)C(F)(F)C(F)(F)C3(F)F)c2C#N)C1 | 50% | 
COc1ccc(-c2nccn3cc(C(=O)NCCc4ccncc4)nc23)cc1 | -1% | 
CC[C@@H](CO)NCc1cc(Br)ccc1OC | -11% | 
Cn1ccc(NC(=O)c2cccc3ccccc23)n1 | -8% | 
CCc1nc2c(C(=O)N3CCOc4c(C)cc(C)cc43)ccnc2[nH]1 | 72% | 
CCN1CCN(c2nc(O)c3c(n2)NC(=O)C[C@H]3c2cccc(F)c2)CC1 | -11% | 
COc1cc(OC)c(S(=O)(=O)NC(C)C)cc1S(=O)(=O)NC(C)C | -4% | 
Cc1cc(C)nc(NCCC[C@H]2CCCCO2)n1 | -6% | 
CCN(CCC1CCN(C(=O)Nc2ccc(OC3CCOCC3)c(C)c2)CC1)CC(C)C | -3% | 
c1ccc(Oc2ccnc(NCC34COCCN3CCOC4)n2)cc1 | -10% | 
O=C(Nc1cnc2ccccc2c1)c1ccccc1C(=O)c1ccc(F)cc1 | 96% | 
Cc1ncoc1C(=O)N1CC(F)(F)C[C@H]1Cn1cc(C(=O)N2CCOCC2)nn1 | -1% | 

SMILES | % Inhibition | % Inhibition (2 µM)
C[C@]1(C(=O)O)Nc2ccccc2-c2nc(=O)c(-c3ccccc3)nn21 | -2% | 
Cc1cc(C)n(-c2nc(Nc3ccc(Cl)cc3)nc(Nc3ccc(Cl)cc3)n2)n1 | 82% | 
O=S(=O)(c1ccc(Cl)cc1)N1CCN(C2CCCC2)CC1 | 2% | 
COc1cccc(CNCCCn2ccnc2)c1OCc1ccc(F)cc1 | 6% | 
COc1nc(N)nc(C(Cl)(Cl)Cl)n1 | 0% | 
CCCCN1C(=O)[C@H]2[C@H]([C@H](O)c3ccc(Cl)cc3)N[C@@]3(C(=O)Nc4ccccc43)[C@H]2C1=O | 25% | 
O=C(Nc1ccncc1)c1nc(N2CCCC2)ncc1Br | -5% | 
CCn1nccc1C(=O)NC1CCN(c2nnc3ccc(Cl)cn23)CC1 | 0% | 
Cc1cccc(-n2c(-c3sc(Nc4ccccc4)nc3-c3ccccc3)nc3ccccc3c2=O)c1 | 6% | 
C[C@@H](CCc1ccccc1)NC(=O)c1cnn2c3c(cnc12)CCCC3 | -8% | 
c1cn(CCCOc2ccc3c(c2)OCO3)nn1 | 3% | 
COCc1cc(C)n(CC#N)c(=O)c1C#N | 11% | 
O=C(NCC1CCCCC1)c1cn[nH]c1-c1ccccc1 | -4% | 
Cc1c(N=C2NC3(CCCCC3)Cc3ccccc32)c(=O)n(C)n1-c1ccccc1 | -1% | 
COc1ccccc1N1CCN(Cc2nc3ccccc3c(=O)n2-c2ccc(F)cc2)CC1 | 6% | 
COc1ccc2nc(O)c(C(=O)Nc3ccc4c(c3F)CCNC4)cc2c1 | 99% | 
CCOc1cccc(CNC(=O)c2nn[nH]c2Nc2ccc(C)c(C)c2)c1 | 1% | 
CCCNC(=O)CNC(=NC1CC1)NCc1ccccc1C | -3% | 
COCc1cc2nn(CC(=O)Nc3ccc(F)cc3C)c(=O)n2c(-c2ccccc2)n1 | -15% | 
CC[C@H]1Cn2c(C(=O)NCc3ccc(C)o3)cc3cccc(c32)O1 | -11% | 
Cc1cccc(NC(=O)CS(=O)(=O)Cc2cc(Cl)cc3c2OCOC3)c1C | -10% | 
Cc1csc(NC(=O)[C@]2(C)Oc3ccccc3NC2=O)n1 | 0% | 
COc1cccc(-c2nc(C)c(C(=O)Nc3n[nH]c(CC(C)C)n3)s2)c1 |  | 78% and 70%
Cc1cc(C(=O)N(CCN(C)C)c2ccccc2)c(C)s1 | -1% | 
Cc1cccnc1C(=O)N1CC(n2cnnc2[C@@H]2CCCO2)C1 | -2% | 
CNc1nc(N2C[C@H](C)[C@@](O)(C3CC3)C2)nc2c1CCC2 | -11% | 

SMILES | % Inhibition | % Inhibition (2 µM)
COCC[C@](C)(O)CNC(=O)Nc1ccccc1 | 1% | 
O=C(N[C@H](c1ccccc1)C1CC1)c1cccnc1O | -9% | 
CCOC(=O)Oc1c(OC)cc(C(=O)Nc2ccc3c(c2)sc(=O)n3C)cc1OC | 6% | 
CC(C)(C)c1ccc(NC(=O)c2ccnnc2)c(O)c1 | -8% | 
N#Cc1c(NC(=O)CN2CCC[C@@H]2CO)sc2c1CCCCC2 | 1% | 
COc1ccc(OC)c(NC(=O)CN2CCc3[nH]c4ccc(F)cc4c(=O)c3C2)c1 | 72% | 
CC(C)Cn1cc2c(C(F)(F)F)cc(=O)n(CCC(=O)Nc3cc(F)ccc3F)c2n1 | 1% | 
Cc1ccc(S(=O)(=O)NCC2(CNS(=O)(=O)c3ccc(C)cc3)CN(S(=O)(=O)c3ccc(C)cc3)C2)cc1 | 7% | 
Cc1cc(-c2ccccc2)nc2sc(-c3ccccc3)c([O-])[n+]12 | -2% | 
CC(NCC(O)Cn1c(-c2ccccc2)c(-c2ccccc2)c2ccc3ccccc3c21)c1ccccc1 (stereo unspecified) | 88% | 
COc1cccc(C2C(NC(=O)c3ccoc3)CCN2C2CC2)c1 (stereo unspecified) | -10% | 
Cc1ccc(-c2c[n+](-c3ccc(OC(F)F)cc3)c3n2CCCCC3)cc1 | 67% | 
Clc1cccc(CNc2cc(-c3ccco3)n[nH]2)c1 | -7% | 
CCn1cc(C(=O)Nc2ccc(C(=O)N3CCCCC3)cc2)cn1 | 1% | 
Cc1cc(Br)ccc1N1CC[C@@H](C(=O)NC2CC2)C1=O | 2% | 
CC(=O)N(Cc1ccc2c(c1)OCO2)c1cccc(-c2nc3ccccc3o2)c1 | -1% | 
Fc1cccc(F)c1CNC[C@@H]1NCCc2ccccc21 | -5% | 
Cc1ccc(NC(=O)Cn2c(=O)n(Cc3ccco3)c(=O)c3ccccc32)c(C)c1 | -12% | 
O=C1C[C@@H](C(=O)N2CCC3(CCCCC3)C2)CCN1 | -3% | 
Cc1c(Cl)c(C(F)(F)F)nn1[C@@H](C)C(=O)NC1CCN(C(C)C)CC1 | -4% | 
COc1ccc(CNC(=O)c2ccc(N3C(=O)[C@@H]4Cc5c([nH]c6ccccc56)C(c5cccc(OC)c5)N4C3=O)cc2)cc1 (stereo partly specified) | 49% | 
COc1ccccc1-n1c(=O)n(C2CCCC2)c(=O)c2c1ncn2Cc1ccccc1Cl | 37% | 
O=C(Nc1cccnc1)c1ccc(-c2ccc(Cl)c(Cl)c2)o1 | 91% | 
